# Reference: PubChem BioAssay (NCATS)
# Results filed as inconclusive are left out. Where a call stands in place of a potency, no number is given. Activity calls are given as the source filed them. Unless noted, calls come from the whole dose curve; as a rule, active = well fitted curve in the direction sought with a large enough effect; inconclusive = small, poorly fitted or top-dose-only effect, or another doubt; inactive = no such curve, though single readings can be large; an effect the other way counts as inactive or inconclusive.
# Experiments:
# [1] = Stat Signaling Pathway (AID 446; active = well fitted curve in either direction with a large enough effect, not every such curve was filed as active;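 note: ME-180 cervical cancer cells given 40 pM IL-6 alongside compound; SIE-controlled beta-lactamase reporter measured as 460/530 nm FRET emission ratio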)
# Procedure, shortened: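 IL-6/STAT signaling read in ME-180 cells via an SIE beta-lactamase reporter. Stimulus was 40 pM IL-6 (its AC50) for 5 hrs, so both activation and inhibition register.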
# [2] = molecular target: Mitogen-activated protein kinase 10 (Mus musculus) (UniProt Q61831); test: JNK3 AlphaScreen Assay (AID 530; active = well fitted curve in either direction with a large enough effect, not every such curve was filed as active;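 note: kinase came from lysate of stimulated human HepG2 cells; signal reports phosphorylation of biotinylated GST-cJun 1-79 at Ser73 with 10 µM ATP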)
# Procedure, shortened: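 Compound titrations were preincubated 15 minutes at room temperature with substrate, antibody and pre-activated JNK3-containing HepG2 lysate. Reactions were started with 10 uM ATP and stopped with EDTA-containing bead buffer for AlphaScreen detection.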
# [3] = molecular target: 3',5'-cyclic-AMP phosphodiesterase 4B (Homo sapiens) (UniProt Q07343); test: qHTS Assay for Inhibitors of PDE-IV (AID 607; active = well fitted activation curve with a large enough effect in the main read-out, with a control signal flat, not every such curve was filed as active)
# Sequence of 3',5'-cyclic-AMP phosphodiesterase 4B (Homo sapiens) (Q07343 whole entry, looked up): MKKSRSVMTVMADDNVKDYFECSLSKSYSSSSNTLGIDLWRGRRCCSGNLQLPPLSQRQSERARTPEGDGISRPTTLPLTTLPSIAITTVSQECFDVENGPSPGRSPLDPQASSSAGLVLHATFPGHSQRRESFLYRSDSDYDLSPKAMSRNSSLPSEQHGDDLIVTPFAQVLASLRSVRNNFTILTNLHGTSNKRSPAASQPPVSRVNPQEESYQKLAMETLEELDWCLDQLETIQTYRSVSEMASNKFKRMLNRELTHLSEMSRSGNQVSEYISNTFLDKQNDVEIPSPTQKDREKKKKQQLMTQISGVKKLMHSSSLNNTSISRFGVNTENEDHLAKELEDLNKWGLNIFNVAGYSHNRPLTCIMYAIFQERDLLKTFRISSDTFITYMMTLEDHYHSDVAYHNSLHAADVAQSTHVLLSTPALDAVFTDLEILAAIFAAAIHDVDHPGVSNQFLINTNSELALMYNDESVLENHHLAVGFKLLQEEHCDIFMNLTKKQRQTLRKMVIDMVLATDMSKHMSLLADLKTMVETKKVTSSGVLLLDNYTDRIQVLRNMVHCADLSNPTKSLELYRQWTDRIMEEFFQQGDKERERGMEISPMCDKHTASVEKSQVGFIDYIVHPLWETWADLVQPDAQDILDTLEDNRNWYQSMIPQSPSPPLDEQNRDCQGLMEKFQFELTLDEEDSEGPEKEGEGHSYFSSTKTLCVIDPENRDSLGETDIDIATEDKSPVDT
# Procedure, shortened: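 Live HEK293 cells with a modified cyclic nucleotide-gated (CNG) channel report intracellular cAMP via membrane-potential dye fluorescence (ex 535/em 590 nm). Endogenous PDE-IV was targeted. Compounds were tested at up to 22.9 uM final; RO 20-1724 100 uM served as control.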
# [4] = qHTS Assay for Lipid Storage Modulators (AID 1519; calls by dose curve); details: Drosophila S3 cells, BODIPY lipid droplet/cell ratio, laser cytometry, cells loaded with oleic acid
# Procedure, shortened: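 Cells seeded at 5,000 per well were treated with compounds over a concentration series and loaded with oleic acid (400 uM, as added). Lipid droplet fluorescence (488 nm excitation, 500-530 nm channel) was read by laser-scanning cytometry and normalized to 20 uM Triacsin C.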
# [5] = molecular target: ATP-dependent 6-phosphofructokinase (Trypanosoma brucei brucei) (UniProt O15648); test: qHTS Assay to Find Inhibitors of T. brucei phosphofructokinase: hit validation (AID 492961);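 note: luminescence reports ADP formed as PFK phosphorylates fructose-6-phosphate with ATP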
# Sequence of ATP-dependent 6-phosphofructokinase (Trypanosoma brucei brucei) (O15648 whole entry, looked up): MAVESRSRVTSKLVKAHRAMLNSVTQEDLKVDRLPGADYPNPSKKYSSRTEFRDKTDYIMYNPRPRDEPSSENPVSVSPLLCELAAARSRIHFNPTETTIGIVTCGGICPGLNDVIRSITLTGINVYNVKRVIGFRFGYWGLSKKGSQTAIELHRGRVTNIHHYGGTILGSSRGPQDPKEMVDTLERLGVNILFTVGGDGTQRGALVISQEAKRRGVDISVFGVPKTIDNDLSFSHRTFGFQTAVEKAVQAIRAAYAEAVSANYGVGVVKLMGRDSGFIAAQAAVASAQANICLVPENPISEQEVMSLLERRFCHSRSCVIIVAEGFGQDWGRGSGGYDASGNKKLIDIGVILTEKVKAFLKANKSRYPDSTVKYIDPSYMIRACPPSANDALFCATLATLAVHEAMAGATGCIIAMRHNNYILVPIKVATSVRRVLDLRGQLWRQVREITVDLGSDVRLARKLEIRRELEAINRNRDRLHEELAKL
# Procedure, shortened: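 Measures ADP output of PFK (1.25 nM) at 0.1 mM ATP, 0.5 mM F6P, pH 8.0 TEA buffer with 5 mM MgCl2. No-enzyme wells define full inhibition; uninhibited enzyme wells define zero.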
# [6] = molecular target: Ubiquitin carboxyl-terminal hydrolase 1 (Homo sapiens) (UniProt O94782); test: Inhibitors of USP1/UAF1: Pilot qHTS (AID 504865);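 note: rhodamine fluorescence freed from ubiquitin-rhodamine substrate followed over time; top concentration of the series differs between compounds; nearly all actives have a fitted effect of over 35% in size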
# Sequence of Ubiquitin carboxyl-terminal hydrolase 1 (Homo sapiens) (O94782 whole entry, looked up): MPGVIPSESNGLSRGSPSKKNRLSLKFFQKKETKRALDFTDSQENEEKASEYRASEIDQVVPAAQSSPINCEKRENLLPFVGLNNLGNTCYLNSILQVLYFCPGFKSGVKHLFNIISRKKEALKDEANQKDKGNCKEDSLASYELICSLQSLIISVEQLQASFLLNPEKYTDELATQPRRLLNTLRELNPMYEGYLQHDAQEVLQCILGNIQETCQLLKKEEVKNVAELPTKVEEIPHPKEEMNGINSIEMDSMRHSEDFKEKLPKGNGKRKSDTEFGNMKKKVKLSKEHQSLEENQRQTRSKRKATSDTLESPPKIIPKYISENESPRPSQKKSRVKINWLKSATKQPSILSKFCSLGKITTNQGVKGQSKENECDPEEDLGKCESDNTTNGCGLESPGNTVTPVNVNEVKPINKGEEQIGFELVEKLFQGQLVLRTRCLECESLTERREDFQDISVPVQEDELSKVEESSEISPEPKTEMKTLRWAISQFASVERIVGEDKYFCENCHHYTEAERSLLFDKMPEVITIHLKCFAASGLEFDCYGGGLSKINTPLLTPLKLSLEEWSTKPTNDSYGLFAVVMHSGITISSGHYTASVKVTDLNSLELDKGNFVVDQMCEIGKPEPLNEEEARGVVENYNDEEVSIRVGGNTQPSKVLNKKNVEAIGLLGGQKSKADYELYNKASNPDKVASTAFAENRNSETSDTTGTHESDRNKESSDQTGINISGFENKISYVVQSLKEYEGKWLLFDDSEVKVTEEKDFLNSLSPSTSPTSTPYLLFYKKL
# Procedure, shortened: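 Kinetic fluorescence assay: 1nM USP1/UAF1, 15 min compound preincubation, then 150nM Ub-Rho; 480/540 nm.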
# [7] = molecular target: Luciferin 4-monooxygenase (Photinus pyralis) (UniProt P08659); test: Biochemical firefly luciferase enzyme assay for NPC (AID 624030);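 note: purified P. pyralis luciferase at 10 nM with luciferin and ATP substrate; nearly all actives have a fitted effect of over 70% in size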
# Sequence of Luciferin 4-monooxygenase (Photinus pyralis) (P08659 whole entry, looked up): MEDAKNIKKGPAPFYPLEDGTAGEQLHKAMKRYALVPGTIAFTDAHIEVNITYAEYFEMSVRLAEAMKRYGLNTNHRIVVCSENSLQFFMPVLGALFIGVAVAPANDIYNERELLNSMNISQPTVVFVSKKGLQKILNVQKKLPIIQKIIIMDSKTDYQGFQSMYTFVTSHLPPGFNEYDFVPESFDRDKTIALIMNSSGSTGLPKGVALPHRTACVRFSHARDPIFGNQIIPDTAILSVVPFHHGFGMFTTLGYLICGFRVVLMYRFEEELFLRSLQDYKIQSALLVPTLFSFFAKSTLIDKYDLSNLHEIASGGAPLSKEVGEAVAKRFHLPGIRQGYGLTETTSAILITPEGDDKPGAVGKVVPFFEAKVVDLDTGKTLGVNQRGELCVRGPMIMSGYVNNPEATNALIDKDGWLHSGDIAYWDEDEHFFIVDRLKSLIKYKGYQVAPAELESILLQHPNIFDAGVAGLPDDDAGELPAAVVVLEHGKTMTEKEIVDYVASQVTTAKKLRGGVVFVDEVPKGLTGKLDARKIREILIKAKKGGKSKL
# Procedure, shortened: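 Direct inhibition of firefly luciferase enzyme (10 nM final, 50 mM Tris Acetate) assessed by luminescence within 5 minutes. Percent activity scaled between DMSO and PTC124 positive control, with concentration-effect curves classified by fit quality and response.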
# [8] = qHTS profiling for inhibitors of Plasmodium falciparum proliferation (AID 504749); note: nearly all actives have a fitted effect of over 60% in size; details: P. falciparum in erythrocytes, SYBR Green DNA, 72 h
# Procedure, shortened: (§1)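 Infected RBCs, 0.3% parasitemia/2.5% Hct final; cpd 72 h, 37 C, 5% CO2; lysis buffer with saponin/triton/SYBR Green I, o/n RT dark; FI 485/535; norm. to artemisinin (0.29 uM) and DMSO.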
# 3D7 = test: as above; details: P. falciparum in erythrocytes, SYBR Green DNA, 72 h; series mostly up to 12.8 µM
# Procedure, shortened: as §1
# C2A = test: as above; details: P. falciparum in erythrocytes, SYBR Green DNA, 72 h; series mostly up to 12.8 µM
# Procedure, shortened: as §1
# CP217 = test: as above; details: P. falciparum in erythrocytes, SYBR Green DNA, 72 h; series mostly up to 12.8 µM
# Procedure, shortened: as §1
# CP238 = test: as above; details: P. falciparum in erythrocytes, SYBR Green DNA, 72 h; series mostly up to 12.8 µM
# Procedure, shortened: as §1
# CP262 = test: as above; details: P. falciparum in erythrocytes, SYBR Green DNA, 72 h; series mostly up to 12.8 µM
# Procedure, shortened: as §1
# CP269 = test: as above; details: P. falciparum in erythrocytes, SYBR Green DNA, 72 h; series mostly up to 12.8 µM
# Procedure, shortened: as §1
# CP305 = test: as above; details: P. falciparum in erythrocytes, SYBR Green DNA, 72 h; series mostly up to 12.8 µM
# Procedure, shortened: as §1
# CP325 = test: as above; details: P. falciparum in erythrocytes, SYBR Green DNA, 72 h; series mostly up to 12.8 µM
# Procedure, shortened: as §1
# CP329 = test: as above; details: P. falciparum in erythrocytes, SYBR Green DNA, 72 h; series mostly up to 12.8 µM
# Procedure, shortened: as §1
# DIV30 = test: as above; details: P. falciparum in erythrocytes, SYBR Green DNA, 72 h; series mostly up to 12.8 µM
# Procedure, shortened: as §1
# FAB9 = test: as above; details: P. falciparum in erythrocytes, SYBR Green DNA, 72 h; series mostly up to 12.8 µM
# Procedure, shortened: as §1
# PC49 = test: as above; details: P. falciparum in erythrocytes, SYBR Green DNA, 72 h; series mostly up to 12.8 µM
# Procedure, shortened: as §1
# [9] = measured here: cell count channel max response
# [10] = measured here: lipid channel max response
structure (smiles),measurement,setting,value
c1ccc2c(c1)CCC[C@@H]2C1=NCCN1,outcome,[1],inactive
same,Potency,[2],inactive
same,outcome,[3],inactive
same,"activity change, negative = inhibition",[4]; at 25.7 µM (top of the series),1.29% (inactive)
same,max response,[4]; [9],4.77%
same,max response,[4]; [10],6.92%
same,outcome,[5],inactive
same,Potency,[6],inactive
same,Potency,[7],inactive
same,"activity, negative = inhibition","[8]; at 28.7 µM (top of the series), parasite line A",13.7% (inactive)
same,"activity, negative = inhibition","[8]; at 28.7 µM (top of the series), parasite line B",-0.664% (inactive)
same,Potency,3D7,inactive
same,Potency,C2A,inactive
same,Potency,CP217,inactive
same,Potency,CP238,inactive
same,Potency,CP262,inactive
same,Potency,CP269,inactive
same,Potency,CP305,inactive
same,Potency,CP325,inactive
same,Potency,CP329,inactive
same,Potency,DIV30,inactive
same,Potency,FAB9,inactive
same,Potency,PC49,inactive
NCCC(=O)N[C@@H](Cc1cnc[nH]1)C(=O)O,Potency,[2],inactive
same,outcome,[3],inactive
same,"activity change, negative = inhibition",[4]; at 57.5 µM (top of the series),-2.81% (inactive)
same,max response,[4]; [9],-6.32%
same,max response,[4]; [10],-9.96%
N[C@H](Cc1cc(I)c(Oc2cc(I)c(O)c(I)c2)c(I)c1)C(=O)O,outcome,[1],inactive
same,Potency,[2],inactive
same,outcome,[3],inactive
same,"activity change, negative = inhibition",[4]; at 25.7 µM (top of the series),1.16% (inactive)
same,max response,[4]; [9],20.1%
same,max response,[4]; [10],21%
same,Potency,[6],inactive
CC[C@]1(c2ccccc2)NC(=O)N(C)C1=O,outcome,[1],inactive
same,Potency,[2],inactive
same,outcome,[3],inactive
same,"activity change, negative = inhibition",[4]; at 25.7 µM (top of the series),0.43% (inactive)
same,max response,[4]; [9],11.1%
same,max response,[4]; [10],11.3%
same,Potency,[6],inactive
C[C@@]12CCC(=O)C[C@@H]1CC(=O)[C@H]1[C@H]3CCC[C@]3(C)C(=O)C[C@@H]12 (tested in a mixture with another compound),outcome,[1],inactive
same,Potency,[2],inactive
same,outcome,[3],inactive
same,"activity change, negative = inhibition",[4]; at 25.7 µM (top of the series),0.558% (inactive)
same,max response,[4]; [9],2.78%
same,max response,[4]; [10],4.64%
same,Potency,[6],inactive
CC1(C)S[C@@H]2[C@H](NC(=O)[C@@H](N)c3ccccc3)C(=O)N2[C@H]1C(=O)O[C@H]1OC(=O)c2ccccc21,Potency,[2],inactive
same,outcome,[3],inactive
same,"activity change, negative = inhibition",[4]; at 25.7 µM (top of the series),-2.68% (inactive)
same,max response,[4]; [9],-27.2%
same,max response,[4]; [10],-29.9%
same,outcome,[5],inactive
same,Potency,[7],inactive
same,"activity, negative = inhibition","[8]; at 12.8 µM (top of the series), parasite line A",9.34% (inactive)
same,"activity, negative = inhibition","[8]; at 12.8 µM (top of the series), parasite line B",6.7% (inactive)
same,Potency,3D7,inactive
same,Potency,C2A,inactive
same,Potency,CP217,inactive
same,Potency,CP238,inactive
same,Potency,CP262,inactive
same,Potency,CP269,inactive
same,Potency,CP305,inactive
same,Potency,CP325,inactive
same,Potency,CP329,inactive
same,Potency,DIV30,inactive
same,Potency,FAB9,inactive
same,Potency,PC49,inactive
CC(C)n1c(/C=C\[C@@H](O)C[C@@H](O)CC(=O)O)c(-c2ccc(F)cc2)c2ccccc21,outcome,[1],inactive
same,Potency,[2],inactive
same,outcome,[3],inactive
same,"activity change, negative = inhibition",[4]; at 25.7 µM (top of the series),-2.74% (inactive)
same,max response,[4]; [9],-6.17%
same,max response,[4]; [10],-6.63%
COc1cc2ccc(=O)oc2c(O)c1O,outcome,[3],inactive
same,"activity change, negative = inhibition",[4]; at 57.5 µM (top of the series),-4.51% (inactive)
same,max response,[4]; [9],13.9%
same,max response,[4]; [10],11.4%
CC(C)(C)NC(=O)[C@@H]1C[C@H]2CCCC[C@@H]2CN1C[C@H](O)[C@H](Cc1ccccc1)NC(=O)[C@@H](CC(N)=O)NC(=O)c1ccc2ccccc2n1,outcome,[1],inactive
same,Potency,[2],inactive
same,outcome,[3],inactive
same,"activity change, negative = inhibition",[4]; at 25.7 µM (top of the series),-0.923% (inactive)
same,max response,[4]; [9],1.41%
same,max response,[4]; [10],-0.968%
C[N+]1(C)CCC[C@H]1C(=O)[O-],outcome,[1],inactive
same,Potency,[2],inactive
same,outcome,[3],inactive
same,"activity change, negative = inhibition",[4]; at 25.7 µM (top of the series),-1.16% (inactive)
same,max response,[4]; [9],6.12%
same,max response,[4]; [10],4.64%
CO[C@@H]1C=CO[C@]2(C)Oc3c(C)c(O)c4c(O)c(c(C=NN5CCN(C)CC5)c(O)c4c3C2=O)NC(=O)C(C)=CC=C[C@H](C)[C@H](O)[C@H](C)[C@H](O)[C@H](C)[C@H](OC(C)=O)[C@H]1C,outcome,[1],inactive
same,Potency,[2],inactive
same,outcome,[3],inactive
same,"activity change, negative = inhibition",[4]; at 25.7 µM (top of the series),-0.87% (inactive)
same,max response,[4]; [9],-4.36%
same,max response,[4]; [10],-4.23%
